Source: PubChem
An excerpt weighted towards active compounds, which were near 3.5% of everything screened.
TEAD-YAP block – TEAD-YAP interaction inhibition; 640,000 tested, 1.4% active; HEK-TIYL cells, TEAD-Gal4/YAP UAS-luciferase luminescence; inhibition, % at 9.12 µM; in the data active = inhibition above about 32%;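 note: 0% = median of test compound wells and 100% = reference inhibitor wells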
MITF primary – blocks human microphthalmia-associated transcription factor; 650,000 tested, 0.91% active; inhibition, % at 2.6 µM; AlphaScreen MITF homodimerization, bead proximity signal; in the data active = inhibition above about 50%;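 note: 0% = vehicle wells with protein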
GPR151 activ – activates the human receptor GPR151. PathHunter beta-arrestin GPR151 cells, luminescence. activation, % at 11.2 µM. 650,000 tested, 1% active; in the data active = activation above about 4.9%;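 note: 0% = median of compound wells and 100% = cells with positive control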
FBW7 activator – activators of human E3 ligase FBW7. Q969H0. AlphaScreen FBW7–phospho-cyclin E peptide binding, activator screen. normalized activity (activation), % at 26.1 µM. 650,000 tested, 0.13% active. AID 1259310; in the data active = normalized activity above about 1.9%;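 note: purified mutant Fbw7 with reduced substrate affinity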
Target sequence (Q969H0 whole entry, looked up): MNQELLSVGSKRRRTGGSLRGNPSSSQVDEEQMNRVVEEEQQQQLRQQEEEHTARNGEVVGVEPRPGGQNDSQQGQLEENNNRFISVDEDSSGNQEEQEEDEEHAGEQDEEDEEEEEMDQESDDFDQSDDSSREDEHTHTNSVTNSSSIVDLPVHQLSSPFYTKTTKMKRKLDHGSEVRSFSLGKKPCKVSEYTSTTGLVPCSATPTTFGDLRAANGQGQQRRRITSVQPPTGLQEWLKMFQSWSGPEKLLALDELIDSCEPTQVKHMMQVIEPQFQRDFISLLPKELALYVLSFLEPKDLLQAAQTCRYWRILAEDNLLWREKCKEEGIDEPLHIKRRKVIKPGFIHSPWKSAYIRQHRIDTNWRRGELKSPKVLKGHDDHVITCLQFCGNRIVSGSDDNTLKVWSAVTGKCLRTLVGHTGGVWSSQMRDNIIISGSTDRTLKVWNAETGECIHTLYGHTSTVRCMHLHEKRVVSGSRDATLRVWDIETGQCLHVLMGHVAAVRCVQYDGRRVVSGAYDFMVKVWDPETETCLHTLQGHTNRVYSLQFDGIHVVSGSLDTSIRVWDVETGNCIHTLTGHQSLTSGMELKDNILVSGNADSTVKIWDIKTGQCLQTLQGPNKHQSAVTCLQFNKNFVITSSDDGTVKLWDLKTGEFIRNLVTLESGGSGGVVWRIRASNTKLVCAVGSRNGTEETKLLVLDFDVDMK
Active calls of the source: *.

How did CC(C)N1C(=O)CC(Nc2ccc(N3CCOCC3)cc2)C1=O (stereo unspecified) do in these assays?
TEAD-YAP block: -27; MITF primary: 1; GPR151 activ: 0; FBW7 activator: 0

Results for Cc1ccc(S(=O)(=O)N2CCN(c3ccc(C(N)=O)cc3[N+](=O)[O-])CC2)cc1 ?
TEAD-YAP block: 37*; MITF primary: -1; GPR151 activ: 4; FBW7 activator: 0

What do the screens show for `C#CCn1c(=NC(=O)C2COc3ccccc3O2)sc2cc(OC)c(OC)cc21` (stereo unspecified)?
TEAD-YAP block: 35*; MITF primary: 8; GPR151 activ: 1; FBW7 activator: 0

Results for CCN(CC)C(=O)Nc1ccc2nc(-c3ccco3)c(-c3ccco3)nc2c1 ?
TEAD-YAP block: -1; MITF primary: 73*; GPR151 activ: 0; FBW7 activator: -1

What do the screens show for `Cc1ccc2c(CC(=O)Nc3sc4c(c3C(N)=O)CCCC4)coc2c1`?
TEAD-YAP block: -5; MITF primary: -8; GPR151 activ: -1; FBW7 activator: 0

Results for COC(=O)CCCNc1ncnc2scc(-c3ccccc3)c12 ?
TEAD-YAP block: 35*; MITF primary: -2; GPR151 activ: -1; FBW7 activator: 0

Results for COc1cc([N+](=O)[O-])cc(/C=N/NC(=O)c2ccccc2[N+](=O)[O-])c1O ?
TEAD-YAP block: -15; MITF primary: 65*; GPR151 activ: 2; FBW7 activator: -1

What do the screens show for `COc1cc2nnc3c(c(C)nn3-c3ccccc3)c2cc1OC`?
TEAD-YAP block: 6; MITF primary: 6; GPR151 activ: 1; FBW7 activator: 0

Results for COc1cc2c(cc1O)CC[C@@H]1[C@@H]2CC[C@]2(C)[C@@H](O)CC[C@@H]12 ?
TEAD-YAP block: 53*; MITF primary: 17; GPR151 activ: -1; FBW7 activator: 0

How did Cc1csc(NC(=O)C(Cc2ccccc2)N2C(=O)c3ccccc3C2=O)n1 (stereo unspecified) do in these assays?
TEAD-YAP block: -4; MITF primary: -6; GPR151 activ: 2; FBW7 activator: 0

Results for CCOC(=O)/C(=N\Nc1ncnc2ccccc12)c1cccs1 ?
TEAD-YAP block: 36*; MITF primary: -3; GPR151 activ: -10; FBW7 activator: 0

What do the screens show for `O=C(Nc1ccc(O)cc1)c1scc2c1CCCC2`?
TEAD-YAP block: 68*; MITF primary: 0; GPR151 activ: -2; FBW7 activator: 0

How did NC(=O)COc1ccc(Nc2nnc(-c3ccccc3)c3ccccc23)cc1 do in these assays?
TEAD-YAP block: -26; MITF primary: -4; GPR151 activ: 0; FBW7 activator: 0

How did COc1ccc(/C=N/NC(=O)CNc2ccc3ccccc3c2)cc1Cl do in these assays?
TEAD-YAP block: -12; MITF primary: 15; GPR151 activ: -1; FBW7 activator: 0

How did COc1cc(Nc2nc(Nc3ccc(NC(C)=O)cc3)c3ncn(-c4ccccc4)c3n2)cc(OC)c1OC do in these assays?
TEAD-YAP block: 39*; MITF primary: -9; GPR151 activ: -2; FBW7 activator: 0

Results for Cc1ccc(N2NC3(CCCCCC3)NC2=S)cc1 ?
TEAD-YAP block: -3; MITF primary: 7; GPR151 activ: 0; FBW7 activator: 0

Results for O=S(=O)(c1ccc(F)cc1)N1CCN(c2cc(-n3ccnc3)ncn2)CC1 ?
TEAD-YAP block: -4; MITF primary: -11; GPR151 activ: 1; FBW7 activator: 0

How did Cc1occc1C(=O)NNC(=S)Nc1ccc(S(N)(=O)=O)cc1 do in these assays?
TEAD-YAP block: -59; MITF primary: -9; GPR151 activ: 1; FBW7 activator: 0

Results for Cc1cc(C2C(=O)c3ccccc3C2=O)nc2ccccc12 ?
TEAD-YAP block: 49*; MITF primary: -9; GPR151 activ: 0; FBW7 activator: 0

How did Cn1cc(C(=O)N/N=C/C=C(\Br)c2ccccc2)ccc1=O do in these assays?
TEAD-YAP block: 11; MITF primary: -1; GPR151 activ: 0; FBW7 activator: 0

How did COc1ccc(OCCOCCOc2ccccc2C=O)cc1 do in these assays?
TEAD-YAP block: 46*; MITF primary: -7; GPR151 activ: -1; FBW7 activator: 0

Results for Cc1ccc(C(=O)C2C(c3cccs3)C(C#N)(C#N)C3C=Cc4ccccc4N23)cc1 (stereo unspecified) ?
TEAD-YAP block: 43*; MITF primary: -17; GPR151 activ: 1; FBW7 activator: 0

How did O=C(CSCC(=O)Nc1ccc2nc(SCC(=O)Nc3ccccc3)sc2c1)Nc1ccc2ccccc2c1 do in these assays?
TEAD-YAP block: 0; MITF primary: 11; GPR151 activ: -1; FBW7 activator: 0

How did Oc1ccc(CN2CCN(Cc3ccccc3)CC2)c2cccnc12 do in these assays?
TEAD-YAP block: 1; MITF primary: 95*; GPR151 activ: 0; FBW7 activator: -1

Results for COc1ccc(/C=C2/N=C(c3cc(Cl)ccc3OC)OC2=O)cc1 ?
TEAD-YAP block: -5; MITF primary: 1; GPR151 activ: 1; FBW7 activator: 0

How did COc1ccc(C(=O)NNc2cc(C)nc3c(C)cccc23)cc1 do in these assays?
TEAD-YAP block: 10; MITF primary: 13; GPR151 activ: -1; FBW7 activator: 0

What do the screens show for `c1ccc(CCNc2ccc3ncc(-c4cccs4)n3n2)nc1`?
TEAD-YAP block: 80*; MITF primary: -4; GPR151 activ: 0; FBW7 activator: 0

Results for O=C(NCc1cccnc1)[C@@H]1C[C@H](NCc2ccccc2)CN1Cc1ccccc1Cl ?
TEAD-YAP block: -2; MITF primary: 12; GPR151 activ: 0; FBW7 activator: 0

How did O=C(CSc1nc2ccsc2c(=O)n1-c1ccc(F)cc1)Nc1ccccc1Cl do in these assays?
TEAD-YAP block: 33*; MITF primary: 9; GPR151 activ: 0; FBW7 activator: 1

How did O=C(Nc1ccc(Cc2ccncc2)cc1)c1ccc([N+](=O)[O-])cc1Cl do in these assays?
TEAD-YAP block: 36*; MITF primary: 3; GPR151 activ: -1; FBW7 activator: 0

How did O=C1CCN(C(=O)c2ccc(-c3nc4ccccc4s3)s2)CC1 do in these assays?
TEAD-YAP block: 99*; MITF primary: 13; GPR151 activ: -11; FBW7 activator: 0

How did CCCCCCc1ccc(C2=N/C(=C\c3ccc(Cl)cc3Cl)C(=O)O2)cc1 do in these assays?
TEAD-YAP block: -5; MITF primary: -19; GPR151 activ: 0; FBW7 activator: 0

How did COC(=O)c1cc(Nc2ccc(C)cc2)c2cccc(F)c2n1 do in these assays?
TEAD-YAP block: 21; MITF primary: 0; GPR151 activ: 2; FBW7 activator: 0

What do the screens show for `O=C(NC1(C(F)(F)F)NC(=O)N(c2ccc(F)cc2)C1=O)c1ccc(F)cc1` (stereo unspecified)?
TEAD-YAP block: 11; MITF primary: 5; GPR151 activ: 1; FBW7 activator: 0

Results for O=C(N/N=C\c1ccccc1O)c1cnccn1 ?
TEAD-YAP block: -12; MITF primary: 59*; GPR151 activ: -1; FBW7 activator: -1
